In PubChem BioAssay (NCATS):

Assay: qHTS drug screen for cell cycle checkpoint inhibitors in PARPi-resistant BRCA-mutant ovarian cancer cell lines. (AID 1963452)
Conditions: PEO1/OlaR viability, CellTiter-Glo luminescence, 96 h; measured here: PEO4 Z-AUC; stronger effect = lower value
Summary of the method: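 PEO1, PEO4 and PEO1/OlaR ovarian cancer cells, 600 per well, exposed 96 h at 37C to a dilution series. Viability read by CellTiter-Glo luminescence, normalized to DMSO and empty wells; activity summarized as Z-AUC.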
With `CCOC(=O)c1ccnc(CNCC(=O)N(CC)CCN(C)C)c1` the Z-AUC was 0.779.
With `NS(=O)(=O)NCCNc1nonc1C(=Nc1ccc(F)c(Br)c1)NO` the Z-AUC was 1.08.
With `O=C(C1CC1)N1CC[C@@H](Cc2n[nH]c(=O)n2-c2ccc(-c3ccc4occc4c3)cc2)C1` the Z-AUC was 0.425.
Molecule `OCc1ccccc1O[C@@H]1O[C@H](CO)[C@@H](O)[C@H](O)[C@H]1O` has a Z-AUC of 0.966.
